# Screening data from PubChem BioAssay.
# hNpr1 antagonist: Natriuretic polypeptide receptor (hNpr1) antagonism - Primary qHTS; Atrial natriuretic peptide receptor 1 (Homo sapiens), P16066; HEK293 hNpr1 GloSensor cGMP, ANP-stimulated luminescence; Potency, µM (highest dose often 46.3 µM), for inactives: at the top dose activity change, negative = inhibition, most hits filed as inhibitors; actives 1.6% (n = 76,000); AID 1347048, 2019; calls by dose curve; note: nearly all actives have a fitted effect of over 60% in size
# Target sequence (P16066 whole entry, looked up): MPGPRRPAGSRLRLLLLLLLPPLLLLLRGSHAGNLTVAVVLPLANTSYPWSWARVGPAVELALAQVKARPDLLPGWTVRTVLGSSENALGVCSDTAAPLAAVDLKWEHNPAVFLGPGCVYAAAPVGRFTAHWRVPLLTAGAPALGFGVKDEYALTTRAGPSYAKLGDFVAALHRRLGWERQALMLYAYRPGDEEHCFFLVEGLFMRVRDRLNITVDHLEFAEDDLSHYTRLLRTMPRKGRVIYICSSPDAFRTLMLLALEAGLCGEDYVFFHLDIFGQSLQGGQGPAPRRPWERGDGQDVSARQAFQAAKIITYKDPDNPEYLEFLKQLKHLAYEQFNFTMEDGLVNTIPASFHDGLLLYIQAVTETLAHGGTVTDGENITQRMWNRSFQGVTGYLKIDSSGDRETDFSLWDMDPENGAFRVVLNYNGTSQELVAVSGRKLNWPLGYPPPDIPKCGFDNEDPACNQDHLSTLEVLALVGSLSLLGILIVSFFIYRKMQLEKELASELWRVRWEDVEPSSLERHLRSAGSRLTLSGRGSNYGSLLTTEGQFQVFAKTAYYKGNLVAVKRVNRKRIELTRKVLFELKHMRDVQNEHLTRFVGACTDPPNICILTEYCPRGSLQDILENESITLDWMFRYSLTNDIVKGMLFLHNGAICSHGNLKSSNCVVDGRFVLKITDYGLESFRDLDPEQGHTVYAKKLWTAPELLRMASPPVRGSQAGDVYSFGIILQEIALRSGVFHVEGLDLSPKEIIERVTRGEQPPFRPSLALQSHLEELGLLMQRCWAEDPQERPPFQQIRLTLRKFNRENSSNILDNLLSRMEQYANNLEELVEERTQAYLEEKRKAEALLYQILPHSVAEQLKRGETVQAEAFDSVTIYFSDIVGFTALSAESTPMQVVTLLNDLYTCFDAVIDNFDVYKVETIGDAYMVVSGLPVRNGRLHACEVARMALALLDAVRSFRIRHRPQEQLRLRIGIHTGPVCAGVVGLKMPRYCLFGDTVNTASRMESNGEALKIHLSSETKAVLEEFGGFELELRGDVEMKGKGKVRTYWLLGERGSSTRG
#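 HEK293 cells stably expressing human Npr1 and cGMP GloSensor pGS-40F, loaded 2 h with 2% GloSensor reagent, given compound 30 min at room temperature. Luminescence read before and 20 min after 0.1 nM hNppA.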
# HEK293 tox: Cytotoxic Profiling in HEK 293 Cell Line of Diverse Libraries Using Quantitative High-Throughput Screening. HEK 293 viability, ATP luminescence (CellTiter-Glo), 48-72 h. Potency, µM (top dose mostly 115 µM), for inactives: at the highest dose activity change, negative = cytotoxicity, usual class: inhibitors. actives 6.6% (n = 94,000); note: nearly all actives have a fitted effect of over 60% in size
#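 Cytotoxicity was scored by loss of ATP-coupled luminescence (CellTiter-Glo) in HEK 293 cells. Compound treatment ran 48 or 72 hr at 37 degree Celsius, 5% CO2, 95% humidity.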
# NIH3T3 tox: Cytotoxic Profiling in NIH 3T3 Cell Line of Diverse Libraries Using Quantitative High-Throughput Screening; NIH 3T3 viability, CellTiter-Glo ATP luminescence, 48-72 h; Potency, µM (doses to about 96.7 µM), for the others: at the highest dose activity change, negative = cytotoxicity, most hits filed as inhibitors; actives 4.3% (n = 94,000); AID 1345082, 2018; note: nearly all actives have a fitted effect of over 55% in size
#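 Mouse fibroblast NIH 3T3 cells, 400 per well, received compound via pintool and were incubated for 48 or 72 hr prior to CellTiter-Glo ATP luminescence measurement.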
# Luciferase inh: Firefly luciferase inhibition profiling of diverse chemical library using quantitative high-throughput screening; actives 2.5% (n = 76,000); Luciferin 4-monooxygenase (Photinus pyralis), P08659; purified P. pyralis luciferase, luminescence, biochemical; Potency, µM (series often up to 115 µM), most hits filed as inhibitors; note: nearly all actives have a fitted effect of over 65% in size
#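 Purified P. pyralis luciferase (10nM final) in 50mM Tris acetate pH 7.5, 10mM Mg acetate, 0.01% Tween-20, 0.05% BSA with 10uM D-luciferin and 10uM ATP. Compounds titrated qHTS. Luminescence imaged on CCD.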
# Starred values were filed as active, the others as inactive; i = inactive; u = inconclusive; x = not tested or not shown; [ ] = remark or other dose. A selection: hits, their analogues and other compounds. The true share with any hit is near 11%. Unless noted, calls come from the whole dose curve; as a rule, active = well fitted curve in the direction sought with a large enough effect; inconclusive = small, poorly fitted or top-dose-only effect, or another doubt; inactive = no such curve, though single readings can be large; an effect the other way counts as inactive or inconclusive. % is set by controls: 0 for no effect and ±100 for the full control effect; potency is the fitted concentration of half-maximal effect.
SMILES,hNpr1 antagonist,HEK293 tox,NIH3T3 tox,Luciferase inh
Cc1ccc(-c2cc(C(=O)N3CCC(c4nc(C5CCOCC5)no4)C3)c3ccccc3n2)cc1C (stereo not given),u,11µM*,u,0.32µM*
CCc1nc2c(c(-c3ccc(O)cc3)n1)CN(Cc1ccc(OC(F)(F)F)cc1)CC2,0%,u,u,i
O=C(c1cc(F)ccc1Cl)N1CCC(n2cc(-c3nc(-c4ccccc4)no3)nn2)C1 (stereo not given),13µM*,u,u,u
Clc1ccccc1C1(c2ccnc(CC3CC3)n2)CCNCC1,-2%,u,79µM*,i
CNC(=O)c1cc(C2CC2)nc2onc(C3CCCN3C(=O)c3ccccc3F)c12 (stereo not given),x,-16%,-16%,x
COc1ccc(S(=O)(=O)N2CCc3nnc(C4CC4)n3CC2)cc1,x,-20%,-21%,x
O=C(CC(c1cccc(F)c1)c1cn(Cc2ccccc2)c2ccc([N+](=O)[O-])cc12)N1CCCC1 (stereo not given),-24%,u,u,i
CC#CCn1cc2c3c(cccc31)[C@H](CC(C)C)N[C@H](C(=O)NC1CCCC1)C2,-9%[70.6 µM],45µM*,35µM*,i
O=C(NC1CCCN(Cc2ccc(-c3cncnc3)cc2)C1)c1ccc(Cl)nc1 (stereo not given),x,u,-24%,x
COCCN1Cc2ccc(NCC(C)C)nc2C(C)(C(=O)Nc2ccc(OC)cc2)C1 (stereo not given),-10%[70.6 µM],u,45µM*,u
Cc1cccc(CN2CCCCCNC(=O)CC2c2ccccc2)c1 (stereo not given),-17%,u,40µM*,i
COc1ccccc1CN1CCc2ncc(C(=O)Nc3ccccc3)n2CC1,-1%[70.6 µM],u,u,i
O=C1c2c(nc(CNCc3ccc4c(c3)OCO4)n2Cc2ccccc2)NCCN1CCOc1ccccc1,-14%,u,40µM*,i
COc1ccc(-c2cc(C[C@H]3CNCC[C@H]3CC(=O)N3CCC(n4c(=O)[nH]c5ccccc54)CC3)no2)cc1,-1%,u,u,i
CC(C)(C)c1ccc(-c2cc(C[C@H]3CNCC[C@H]3CC(=O)N3CCOCC3)no2)cc1,3%[70.6 µM],25µM*,u,i
O=C(NCC1CCN(c2cc(-c3ccc(F)cc3)[nH]n2)CC1)c1cc(C2CC2)[nH]n1,-27%,u,u,u
O=C(Nc1cccc(Cl)c1F)N1CCC(OC2CCN(Cc3ccccc3)CC2)CC1,-1%,u,u,i
O=C(Nc1cccnc1)c1nnn2c1CN(Cc1ccccc1F)C(=O)CC2,0%[70.6 µM],-1%[172 µM],100µM*,i
CN(C)C[C@@H]1CN(Cc2ccccc2)C[C@H]1NC(=O)c1cc(C2CC2)[nH]n1,-4%,-9%,-14%,i
COc1ccc(CC(=O)NC2CCCN(Cc3ccc(-c4cc(C)cc(C)c4)cc3)C2)cc1 (stereo not given),x,22µM*,18µM*,x
C=CCN1C[C@@H]2C[C@@H](C(=O)NC)N(C(=O)c3ccc(-c4cccs4)s3)c3cccc(c32)C1=O,x,-11%[57.5 µM],u,x
N#Cc1cccnc1-c1ccc(C(=O)N2CCC(NC(=O)NC3CCCC3)CC2)cc1,x,-18%,-36%,x
Cc1ccc(-c2nc(C(=O)NCc3ccccc3F)no2)cc1,-2%,-9%,-23%,22µM*
CC1Oc2ccc(NC(=O)Cc3ccc(F)cc3)cc2CN(Cc2ccc(Cl)cc2)C1=O (stereo not given),-24%,40µM*,28µM*,i
O=C(Nc1ccccc1F)N1CCN(c2ccc3nnc(-c4ccccc4)n3n2)CC1,x,-18%,u,x
SMILES,hNpr1 antagonist,HEK293 tox,NIH3T3 tox,Luciferase inh
COc1ccc(NC(=O)O[C@@H]2CO[C@H]3[C@@H]2OC[C@@H]3NS(=O)(=O)c2ccc(NC(C)=O)cc2)cc1,-1%,-6%,u,45µM*
Cc1ccc(OCc2nc(C3CCCN3C(=O)Nc3ccc(C)c(F)c3)no2)cc1 (stereo not given),-23%,89µM*,u,i
CCCOCCCNC(=O)c1c(C)noc1-c1ccc(C(C)(C)C)cc1,3%,35µM*,u,i
C[S+](=O)([O-])N1CCC(c2nnc3n2C(C(=O)NC2CCCCCC2)CC3)CC1 (stereo not given),x,-1%,u,x
CC(C)CCN1C[C@@H]2[C@H](C1)N(CCOc1ccccc1)C(=O)C(C)(C)[S+]2(=O)[O-],5%[70.6 µM],112µM*,u,i
Cc1ccc(CN2CC[C@H](c3nc4ccc(C)cc4[nH]3)C2)cc1,-14%[70.6 µM],u,u,i
CN(C)C(=O)c1ccc(-c2cc3c(cn2)CN(CCc2ccccc2)CCN3)cc1,-14%[70.6 µM],u,u,i
Cc1ccc(N2Cc3c(NCCc4ccc(F)cc4)ncnc3N(C)CC2=O)cc1,0%,u,35µM*,i
O=C(O)CSCC(=O)N[C@H]1C[C@H]2C(=O)Nc3ccc(-c4cccs4)cc3C(=O)N2C1,3%,-17%,-20%,i
CC(C(=O)NCCc1ccccc1)N1C(=O)COc2ccc(C(=O)COc3ccc(Cl)cc3)cc21 (stereo not given),-4%,45µM*,u,i
CCc1nc2c(c(-c3ccc(Cl)cc3)n1)CN(Cc1ccc(OC)cc1)CC2,2%,u,35µM*,i
COc1ccc(NC(=O)C2(C)CN(C)Cc3ccc(NCc4ccccc4)nc32)cn1 (stereo not given),-17%[70.6 µM],79µM*,79µM*,i
O=C(O)CCC(=O)N1Cc2[nH]cnc2C[C@H]1c1nc(-c2ccc(Cl)cc2)no1,5%[70.6 µM],4%[172 µM],i,71µM*
COC1CCN(C(=O)c2ccnc(-c3nnc4ccc(N(C)c5ccccc5)nn34)c2)CC1,-6%,u,3.5µM*,i
O=C(O)CCn1ncc2cc(OCC3CCN(C(=O)CCC(F)(F)F)CC3)ccc21,6%[70.6 µM],-9%[172 µM],13µM*,i
Cn1ncc2c(N[C@@H](Cc3ccccc3)C(N)=O)nc(-c3ccncc3)nc21,0%,32µM*,u,i
CCOC(=O)c1cccc(NC(=O)C2=CC(C)(C)Oc3ccc(OC)cc32)c1,x,25µM*,28µM*,x
Cn1ncc2c(C(=O)N3CCC(c4ccccc4)CC3)cc(-c3ccccc3C(F)(F)F)nc21,x,45µM*,28µM*,x
Cc1cccc(CNC(=O)c2nnn3cc(C)[nH]c(=O)c23)c1,4%,7%,-20%,i
CCc1nc2c(NC(=O)Nc3cccc(C(=O)OC)c3)cccn2n1,-4%,u,u,u
O=C(NC1CCCN(Cc2ccc(-c3cncnc3)cc2)C1)c1ccccn1 (stereo not given),x,u,-4%,x
CNC(=O)c1cc(C2CC2)nc2onc(C3CCN(C(=O)c4ccccc4)C3)c12 (stereo not given),x,-11%,-21%,x
COc1ccc(C(=O)N2CCN3C(=O)c4cc(-c5ccc(Cl)cc5)ccc4NC(=O)[C@@H]3C2)cc1,-24%,32µM*,28µM*,i
COc1ccc(CN2Cc3[nH]nc(-c4ccnn4C)c3CC2=O)cc1,-17%[70.6 µM],112µM*,u,i
